Results reported in PubChem BioAssay (NCI).
This is part of a sample that, as a whole, favours compounds with a hit. Of some 79,000 tested, about 15% had one in any assay. Unmarked numbers belong to inactive results. Activity calls are given as the source filed them. No stated cut-off is given here; in the data, active means growth inhibition above about 70%; inactive means the rest.

Legend:
[1] = NCI Yeast Anticancer Drug Screen. Data for the rad50 strain (AID 155);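 further: 0% = growth of vehicle-only cultures of the same strain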; conditions: S. cerevisiae rad50 strain growth inhibition; at 50.0 µM; stronger effect = higher value
Summary of the method: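 Growth of the mutant yeast was measured after compound exposure and referenced to vehicle-treated cultures.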

[2] = NCI Yeast Anticancer Drug Screen. Data for the mec2-1 strain (AID 157); conditions: S. cerevisiae mec2-1 strain, at 50.0 µM, stronger effect = higher value
Summary of the method: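 Compounds were applied to mec2-1 yeast cells. Their growth was then compared with that of vehicle-treated cultures to give growth inhibition.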

[3] = NCI Yeast Anticancer Drug Screen. Data for the sgs1 mgt1 strain (AID 161);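 further: 0% = growth of cultures given vehicle only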; conditions: S. cerevisiae sgs1 mgt1 strain, at 50.0 µM, stronger effect = higher value
Summary of the method: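 Compounds are added to genetically altered yeast, and growth is compared with cultures given vehicle alone to give percent inhibition.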

[4] = NCI Yeast Anticancer Drug Screen. Data for the cln2 rad14 strain (AID 165);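 further: 0% = growth equal to vehicle treated cultures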; conditions: S. cerevisiae cln2 rad14 strain, at 50.0 µM, stronger effect = higher value
Summary of the method: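 Strain: cln2 rad14 yeast, altered in cell cycle control and DNA damage repair. Read-out: growth inhibition vs vehicle.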

[5] = NCI Yeast Anticancer Drug Screen. Data for the bub3 strain (AID 167); conditions: S. cerevisiae bub3 mutant strain, at 50.0 µM, stronger effect = higher value
Summary of the method: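 Whole-cell yeast assay. The mutant strain was incubated with compounds, and growth inhibition was determined by comparison with vehicle-treated cells.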

[6] = NCI Yeast Anticancer Drug Screen. Data for the mlh1 rad18 strain (AID 175); conditions: S. cerevisiae mlh1 rad18 strain growth inhibition; at 50.0 µM; stronger effect = higher value
Summary of the method: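 A repair-deficient yeast strain is exposed to test compound, and growth is scored relative to vehicle-treated controls.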

## O=C(Cc1ccccc1)OCc1ccco1
[1]
  growth inhibition: 6.9%
[2]
  growth inhibition: -23.9%
[3]
  growth inhibition: -30%
[4]
  growth inhibition: -41.5%
[5]
  growth inhibition: 13.4%
[6]
  growth inhibition: -4.7%

## O=S(=O)(O)O.[W]
[1]
  growth inhibition: 27.2%
[2]
  growth inhibition: -7.55%
[3]
  growth inhibition: 14.3%
[4]
  growth inhibition: -5.65%
[5]
  growth inhibition: 18%
[6]
  growth inhibition: -8.95%

## CCCOC(=O)c1cncn1C(C)c1ccccc1 (stereo unspecified)
[1]
  growth inhibition: 4.4%
[2]
  growth inhibition: 18.7%
[3]
  growth inhibition: 37.5%
[4]
  growth inhibition: 10.7%
[5]
  growth inhibition: 35.6%
[6]
  growth inhibition: 31.4%

## O=C(CN1CCOCC1)c1ccc2ccccc2c1
[1]
  growth inhibition: 10.1%
[2]
  growth inhibition: 2.05%
[3]
  growth inhibition: 8.4%
[4]
  growth inhibition: -14.4%
[5]
  growth inhibition: 17%
[6]
  growth inhibition: 9.85%

## O=C(Nc1ccc(Cl)cc1C(=O)c1ccccc1)c1ccc(Cl)cc1
[1]
  growth inhibition: -5.95%
[2]
  growth inhibition: 10.1%
[3]
  growth inhibition: 4.25%
[4]
  growth inhibition: -2%
[5]
  growth inhibition: 25.9%
[6]
  growth inhibition: 9.55%

## CC12CCC3C(CCC4=CC(=O)CCC43C=O)C1CCC2Oc1ccccc1 (stereo unspecified)
[1]
  growth inhibition: 20.7%
[2]
  growth inhibition: -9.7%
[3]
  growth inhibition: 25%
[4]
  growth inhibition: 23.6%
[5]
  growth inhibition: 12.4%
[6]
  growth inhibition: 25.6%

## CCCCCCCC(=O)O.[Pb]
[1]
  growth inhibition: 3.55%
[2]
  growth inhibition: 5.55%
[3]
  growth inhibition: 3%
[4]
  growth inhibition: 13.9%
[5]
  growth inhibition: -6%
[6]
  growth inhibition: 14.8%

## Cc1cccc(N=Nc2ccc(N(C)C)cc2)c1
[1]
  growth inhibition: -8.45%
[2]
  growth inhibition: -36.6%
[3]
  growth inhibition: 2.4%
[4]
  growth inhibition: -29.6%
[5]
  growth inhibition: -8.6%
[6]
  growth inhibition: -13.3%

## CCC1(CC)C(=O)C=CNC1=O
[1]
  growth inhibition: 17.6%
[2]
  growth inhibition: -20.6%
[3]
  growth inhibition: 11.7%
[4]
  growth inhibition: 1.1%
[5]
  growth inhibition: -8.15%
[6]
  growth inhibition: 8.15%

## CNC(P(=O)([O-])[O-])P(=O)([O-])[O-].N.N.[Pt+2]
[1]
  growth inhibition: -0.2%
[2]
  growth inhibition: -16.3%
[3]
  growth inhibition: -47.2%
[4]
  growth inhibition: -17.1%
[5]
  growth inhibition: -8.65%
[6]
  growth inhibition: -15.7%

## COC(=O)C1C(c2ccc(-c3ccccc3)cc2)N1C1CCCCC1 (stereo unspecified)
[1]
  growth inhibition: 7.7%
[2]
  growth inhibition: 19.8%
[3]
  growth inhibition: 2.9%
[4]
  growth inhibition: -2.05%
[5]
  growth inhibition: -4%
[6]
  growth inhibition: 1.85%

## CCCN(CCC)C(=O)CCl
[1]
  growth inhibition: -4.55%
[2]
  growth inhibition: 5.2%
[3]
  growth inhibition: 5.85%
[4]
  growth inhibition: 3.3%
[5]
  growth inhibition: -4.55%
[6]
  growth inhibition: 9.4%

## CC(C)(C)[Si](C)(C)OC(=O)CCCc1ccc(N(CCCl)CCCl)cc1
[1]
  growth inhibition: 12.1%
[2]
  growth inhibition: -9.9%
[3]
  growth inhibition: -10.2%
[4]
  growth inhibition: 9.4%
[5]
  growth inhibition: -21.7%
[6]
  growth inhibition: -47.1%

## CCOC(=O)C1C2(C)NC(=O)C1(Cc1ccccc1)c1ccc(O)cc1O2 (stereo unspecified)
[1]
  growth inhibition: 4.05%
[2]
  growth inhibition: 3.1%
[3]
  growth inhibition: -13.1%
[4]
  growth inhibition: 0.05%
[5]
  growth inhibition: 2.5%
[6]
  growth inhibition: -1.05%

## O=[N+]([O-])O.[Tl]
[1]
  growth inhibition: -5.5%
[2]
  growth inhibition: -23.2%
[3]
  growth inhibition: -16.8%
[4]
  growth inhibition: 6.8%
[5]
  growth inhibition: -19.4%
[6]
  growth inhibition: -18.4%

## COC(=O)C1=C(N2CCCC2)C2c3ccccc3SC12C(=O)OC (stereo unspecified)
[1]
  growth inhibition: 20.1%
[2]
  growth inhibition: 10.8%
[3]
  growth inhibition: -0.25%
[4]
  growth inhibition: 0.7%
[5]
  growth inhibition: 14.2%
[6]
  growth inhibition: 9.3%

## COC1OC2COC(c3ccccc3)OC2C2N=C(N)N([N+](=O)[O-])C12OS(C)(=O)=O (stereo unspecified)
[1]
  growth inhibition: -4.8%
[2]
  growth inhibition: -5.4%
[3]
  growth inhibition: -12.2%
[4]
  growth inhibition: -21.1%
[5]
  growth inhibition: -3.6%
[6]
  growth inhibition: 3.75%

## CC(C)N1CCc2cc3c(cc2C1)OCO3
[1]
  growth inhibition: 9.8%
[2]
  growth inhibition: 11.1%
[3]
  growth inhibition: 1.3%
[4]
  growth inhibition: 1.25%
[5]
  growth inhibition: -17.5%
[6]
  growth inhibition: 23%

## c1ccc2c(c1)ccc1[s+]cccc12
[1]
  growth inhibition: 69.4%
[2]
  growth inhibition: 23.2%
[3]
  growth inhibition: 35.7%
[4]
  growth inhibition: 25.4%
[5]
  growth inhibition: 16.1%
[6]
  growth inhibition: 76% (active)

## COP(=O)(OC)N1CCCCC1
[1]
  growth inhibition: 29%
[2]
  growth inhibition: 20.4%
[3]
  growth inhibition: 12.7%
[4]
  growth inhibition: 12.4%
[5]
  growth inhibition: 22%
[6]
  growth inhibition: 27.6%

## COC(=O)C1C(O)CC2(O)CC(O)CC(O)C(O)CCC(O)CC(O)CC(=O)OC(C)C(C)C(O)C(C)/C=C/C=C/C=C/C=C/C=C/C=C/C=C/C(OC3OC(C)C(O)C(N)C3O)CC1O2 (stereo unspecified)
[1]
  growth inhibition: -6.8%
[2]
  growth inhibition: 6.95%
[3]
  growth inhibition: -4.9%
[4]
  growth inhibition: 6.15%
[5]
  growth inhibition: 1.6%
[6]
  growth inhibition: -3.7%
